{"source": "PubChem BioAssay (NCI)", "note": "About 83,000 compounds went through this panel and 20% of them were active in at least one assay; those are over-represented in the sample as a whole.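 Assay: single dose, 48 h. Readout: percent growth (0 = no net growth; negative = cell death). Active: <10.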 Active and inactive are the calls of the source.", "data": [{"test_system": "COLO 205 colon", "assay": "NCI-60 one-dose screen, 48 h (100 = growth as untreated, 0 = no growth, -100 = all killed)", "conditions": "10 µM unless noted", "values": [{"smiles": "Cc1ccc(C2CC(c3nc(-c4ccc(Cl)cc4)oc3C)=NN2C(=O)c2ccncc2)cc1", "note": "(stereo not given)", "growth": "107% (inactive)"}, {"smiles": "CSc1nc(C)c([N+](=O)[O-])c(N)n1", "growth": "110% (inactive)"}, {"smiles": "[2H]C([2H])([2H])Oc1ccc(F)cc1/C=C/C(=O)/C=C(O)/C=C/c1cc(F)ccc1OC([2H])([2H])[2H]", "growth": "116% (inactive)"}, {"smiles": "COc1ccc(-c2nc3c(N)c(CO)cnc3s2)cc1", "growth": "104% (inactive)"}, {"smiles": "O=S(=O)(NCCNc1nccc(-c2c(-c3ccc(F)c(O)c3)nc3sccn23)n1)c1ccc(F)cc1", "growth": "26.2% (inactive)"}, {"smiles": "CCOC(=O)c1cnc2c(N=Nc3ccc(OC)cc3)c(N)nn2c1N", "growth": "106% (inactive)"}, {"smiles": "COc1ccc(-c2nn(-c3ccccc3)cc2/C=C/C(=O)NNC(=O)Nc2ccc(C)cc2)cc1", "growth": "103% (inactive)"}, {"smiles": "Oc1ccc(/C=C/c2ccc(O)cc2)cc1", "growth": "134% (inactive)"}, {"smiles": "O=[N+]([O-])c1ccc(-c2cn3nc(-c4c[nH]c5ccccc45)sc3n2)cc1", "growth": "108% (inactive)"}, {"smiles": "Oc1c(CN2CCOCC2)cc(COCc2ccccc2)c2cccnc12", "growth": "62.8% (inactive)"}, {"smiles": "CCOC(=O)CC1CSC(Nc2ccccc2)=N1", "note": "(stereo not given)", "growth": "125% (inactive)"}, {"smiles": "CCc1n(Cc2ccc3ccccc3n2)cc[n+]1Cc1ccc2ccccc2n1", "growth": "-38.9% (active)"}, {"smiles": "O=P(O)(O)OCC1OC(n2cnc3c(NCc4ccco4)ncnc32)C(O)C1O", "note": "(stereo not given)", "growth": "22.8% (inactive)"}, {"smiles": "COc1ccc(C2=CC(c3cc(OC)c(OC)c(OC)c3)n3ncnc3N2)cc1", "note": "(stereo not given)", "growth": "-64.8% (active)"}, {"smiles": "C/C=C(\\C)C(=O)N[C@H]1C(O)C[C@]2(C)C3CC[C@@]4(C)C(CC[C@@H]4C(C)N(C)C)C3CCC2C1O", "note": "(stereo not given in full)", "growth": "29.4% (inactive)"}, {"smiles": "COc1cc(-c2nc3sccn3c2-c2ccnc(NCCNS(=O)(=O)c3ccc(Cl)cc3)n2)ccc1F", "growth": "33.8% (inactive)"}, {"smiles": "CCCn1cnc2c(c1=N)C(c1ccc(F)cc1)c1sc3c(F)cccc3c1O2", "note": "(stereo not given)", "growth": "86.4% (inactive)"}, {"smiles": "C#CCNC(=O)[C@]1(C)CCC[C@@]2(C)[C@H]1CC=C1C=C(C(C)C)CC[C@@H]12", "growth": "115% (inactive)"}, {"smiles": "N[C@H]1CCC[C@@H]1NCCCCN1C(=O)c2cccc3cc([N+](=O)[O-])cc(c23)C1=O", "growth": "26% (inactive)"}, {"smiles": "CC1C=CC(OC(=O)C(C)(O)CCC(O)(C(=O)OC2CC(O)C(C(C)C)CC2(C)O)C(C)C)(C(C)C)CC1", "note": "(stereo not given)", "growth": "-68.3% [4.63 µM] (active)"}, {"smiles": "C=CC(=O)Nc1ccc(Nc2nccc(-c3ccc(N4CCCC4)c(C#N)c3)n2)cc1", "growth": "7.29% (active)"}, {"smiles": "CC(=O)OC(c1ccccc1)C1CCOC1=O", "note": "(stereo not given)", "growth": "170% (inactive)"}, {"smiles": "COC(=O)CCC/C=C\\C[C@H]1C=CC(=O)/C1=C/C[C@@H](O)C/C=C\\CC(F)(F)F", "growth": "-36.2% (active)"}, {"smiles": "N#CC1=C(N)Oc2ccc3ccccc3c2C1c1ccc([N+](=O)[O-])cc1", "note": "(stereo not given)", "growth": "102% (inactive)"}, {"smiles": "COc1cc(-c2nc3c(ncc4ccc(=O)n(-c5ccccc5)c43)s2)cc(OC)c1OC", "growth": "79.2% (inactive)"}, {"smiles": "Cc1ccc(-c2csc(N(C(=O)N3CCN(c4cc5c(cc4F)c(=O)c(C(=O)O)cn5C4CC4)CC3)c3ccccc3)n2)cc1", "growth": "8.13% (active)"}, {"smiles": "O=c1cc(-c2ccccc2)[nH]c2ncc(-c3ccc(F)cc3)n12", "growth": "77.4% (inactive)"}, {"smiles": "COc1cc(-c2nc3cc(Cl)c(Cl)cc3[nH]2)ccc1OCC(=O)N=Nc1c(O)[nH]c2ccc(Cl)cc12", "growth": "-63.3% (active)"}, {"smiles": "NC(=O)c1c(NC(=O)c2cccs2)sc2c1CCC(=O)C2", "growth": "34.2% (inactive)"}, {"smiles": "O=C(Oc1ccc(CCl)cc1)c1ccccc1", "growth": "-72.9% (active)"}, {"smiles": "O=C(Cc1ccc(/C=C/C(=O)c2ncc[nH]2)cc1)Nc1cc(C(F)(F)F)cc(C(F)(F)F)c1", "growth": "102% (inactive)"}, {"smiles": "Nc1ncnc2c1N=C(c1ccc3c(c1)OCO3)CC(c1cccc(Nc3ccnc4cc(C(F)(F)F)ccc34)c1)N2", "note": "(stereo not given)", "growth": "115% (inactive)"}, {"smiles": "COc1cccc(/C=N/NC(=O)c2ccccc2N2CCCC2)c1O", "growth": "54.3% (inactive)"}, {"smiles": "CCNc1ccc(-c2nc3ccccc3n3cccc23)cc1", "growth": "95.2% (inactive)"}, {"smiles": "CN(C)CCCNC(=O)c1cncnc1Nc1ccc(OCc2cccc(F)c2)c(Cl)c1", "growth": "-71.3% (active)"}, {"smiles": "O=C(NC1CC(F)C1)c1cc2cccnc2n1-c1ccc(Cl)c(Cl)c1", "note": "(stereo not given)", "growth": "109% (inactive)"}, {"smiles": "CN1CCN(c2ccc3nc4c(nc3c2C(F)(F)F)C(=O)c2ncccc2C4=O)CC1", "growth": "-95% (active)"}, {"smiles": "Cc1ccc(N2C(=O)CCC2=O)cc1", "growth": "107% (inactive)"}, {"smiles": "CCN1C(=O)N(CC)C2C1NN=c1s/c(=C3\\C(=O)N(CCC(C)C)c4ccccc43)c(=O)n12", "note": "(stereo not given)", "growth": "12.3% (inactive)"}, {"smiles": "CN(Cc1cnc2nc(N)nc(N)c2n1)c1ccc(C(=O)NC(CCC(=O)O)C(=O)O)cc1Br", "note": "(stereo not given)", "growth": "36.3% (inactive)"}]}]}
